Measurements as given in PubChem BioAssay AID1662 (Broad Institute, 2009).
About 4,000 (1.3%) of roughly 300,000 compounds were called active. The full list was thinned out, with actives kept by preference. Values without a mark were called inactive.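 Rule for the calls: active = mean replicate score, as percent of positive control median, at least 50; inconclusive = mean below 50 but one replicate at or above 50; inactive = mean and every replicate below 50.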

Test: kanamycin survival loss of SKKanGAS strain – BacTiter-Glo luminescence, streptokinase expression inhibitor project, primary screen (AID 1662);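 note: strain carries kanamycin resistance gene driven by streptokinase promoter and grows in 40 µg/ml kanamycin; loss of luminescence reflects streptokinase promoter inhibition or plain growth inhibition; 0% = median of DMSO wells and 100% = positive control at its reference dose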
Settings: S. pyogenes SKKanGAS, kanamycin growth, 6 h, at 7.5 µM, hits give high values

In order of falling inhibition:
1. CCOC(=O)c1cnc(-n2nc(C)cc2C)nc1Nc1cccc(C(C)=O)c1  35%
2. CCOc1cc(-c2cc(-c3ccc(OC)cc3)nc(N)c2C#N)ccc1O  30.5%
3. CC(=O)O[C@H]1CC[C@@]2(C)[C@@H](CC[C@@H]3[C@@H]2CC[C@]2(C)[C@@H](C(C)(C)O)C[C@@H]32)C1  29%
4. Cc1cc(C)c(NC(=O)C[N+](C)(C)CC(O)COc2cccc3ccccc23)c(C)c1 (stereo not drawn)  29%
5. O=C(CSc1nc(O)c(Cc2ccccc2)c(=O)[nH]1)Nc1nc2c(s1)CCCC2  28.8%
6. CCOC(=O)c1cnc(-c2ccccc2)nc1Oc1ccc(C)cc1  20.4%
7. Cc1c(CC(=O)NCCCCCC(=O)O)c(=O)oc2cc3occ(-c4ccccc4)c3cc12  18.7%
8. COc1ccc(NC(=O)CN(C)C(=O)/C=C/c2cn(Cc3ccccc3)nc2-c2cccnc2)cc1  18.3%
9. CC(C)N1CCC(=NNc2ccc([N+](=O)[O-])cc2S(=O)(=O)N2CCOCC2)CC1  17.1%
10. COc1ccc(-c2nn(-c3ccccc3)cc2/C=N/Nc2ccccn2)cc1OC  16.9%
11. Cc1cc(N2C(=O)C(=O)/C(=C(/O)c3ccccc3)C2c2cccc(Br)c2)no1 (stereo not drawn)  16.7%
12. COc1ccc(/C=N/Nc2cc(N3CCOCC3)nc(C)n2)c(OC)c1  14.3%
13. OC(COc1cccc2ccccc12)CN1CCN(c2ccccn2)CC1 (stereo not drawn)  13.1%
14. CCOC(=O)c1c(-c2ccccc2)oc2cc(Br)c(O)cc12  12.5%
15. COc1ccc(NC(=O)CN2C(=O)CSc3ccc(S(=O)(=O)N4CCC(C)CC4)cc32)cc1  10.8%
16. Cc1ccc(NC(=S)NC(=O)c2ccc(-c3ccccc3)cc2)cc1  9.46%
17. CCCCCCc1ccc(O)cc1O  9.42%
18. Cc1ccsc1C(=O)OCC(=O)c1cc(C)n(CC2CCCO2)c1C (stereo not drawn)  9.42%
19. COc1ccc(-c2cc(-c3ccc(N)cc3)nc(N)c2C#N)cc1OC  9.35%
20. C=CCOc1cccc(C2C(C(=O)c3ccc(C)o3)=C(O)C(=O)N2c2nnc(C)s2)c1 (stereo not drawn)  7.43%
21. Clc1ccc(-c2cc(C3CCNCC3)[nH]n2)c(Cl)c1  7.25%
22. O=C(CCc1ccccc1)NNC(=O)COc1ccc(Cl)cc1  5.54%
23. Cc1ccc(C2(c3ccc(C)cc3)NC(=O)N(Cc3c(C)noc3C)C2=O)cc1  4.44%
24. CC(=O)Nc1ccc(NC(=O)C(C)n2c3ccccc3c3nc(=O)cc(C)n32)cc1 (stereo not drawn)  3.43%
25. COc1ccc(CCNC(=O)CCCCCNC(=O)N2CCn3c2nc2ccccc23)cc1OC  3.33%
26. COc1cc(C2C(C(=O)c3ccco3)=C(O)C(=O)N2c2cc(C)on2)ccc1OCc1ccccc1 (stereo not drawn)  2.64%
27. O=S(=O)(c1cc(Cl)ccc1Cl)N1CCN(Cc2ccco2)CC1  2.62%
28. CCCCN=C1C([N+](=O)[O-])=CC=C2C1=NC1(CCCCC1)N2O  2.56%
29. Cc1ccc(S(=O)(=O)/N=C(\CN2CCOCC2)N2CCOCC2)cc1  2.49%
30. Cc1ccc2nc(-c3ccncc3)cc(C(=O)Nc3ccncc3)c2c1  1.9%
31. CCC(=O)Nc1ccc(-c2ccc(N3CCCCC3)nn2)cc1  1.15%
32. CCOc1ccc2[nH]c(=O)c(CN(CCCO)S(=O)(=O)c3ccc(F)cc3)cc2c1  0.803%
33. O=S(=O)(c1cccc(C(F)(F)F)c1)N1CCN(c2cnccn2)CC1  0.567%
34. Cc1ccc2nc(Nc3ccccc3)cc(C)c2c1  0.508%
35. NS(=O)(=O)c1ccc(NC(=S)NC(=O)c2cccc(Br)c2)cc1  0.49%
36. CN(C)c1ccc(-n2cccc2/C=N/n2cnnc2)cc1  0.00128%
37. CSCCC(NC(=O)COc1ccccc1)C(=O)OCC(=O)c1cc2ccccc2o1 (stereo not drawn)  -0.0582%
38. O=C(CCc1nnc2ccc(NCc3ccco3)nn12)Nc1cc(F)ccc1F  -0.213%
39. CCCOc1ccc(-c2nc(N)n[nH]2)cc1  -0.246%
40. Cn1nnc(NC(=S)NC(=O)c2ccccc2)n1  -0.537%
41. Cc1cc2c(c(=O)n1C)C(C(C)C)C(C#N)=C(N)O2 (stereo not drawn)  -0.711%
42. Cc1ccc(OCc2n[nH]c(=S)n2-c2ccc(C)cc2)cc1  -0.726%
43. CCCCCC(O)(CCN1CCCCC1)c1ccccc1 (stereo not drawn)  -0.734%
44. CCOC(=O)N1CCN(S(=O)(=O)c2ccc(OC)cc2)CC1  -0.833%
45. Clc1ccc(C2CC(c3cccs3)n3ncnc3N2)cc1Cl (stereo not drawn)  -0.937%
46. C=CCn1c(SCC(=O)NCC2CCCO2)nc2sc(C)c(C)c2c1=O (stereo not drawn)  -1.04%
47. COCCSc1nnc(NC(=O)CCS(=O)(=O)Cc2ccccc2)s1  -1.08%
48. COc1ccc(CCNC(=O)C(=O)NCC2OCCN2S(=O)(=O)c2cccs2)cc1OC (stereo not drawn)  -1.24%
49. Cc1ccccc1NC(=O)C1CCCN(C(=O)NCc2ccccc2)C1 (stereo not drawn)  -1.35%
50. Cc1cc(C)cc(N(CCC#N)C(=O)CN2C(=O)NC3(CCCC3)C2=O)c1  -1.7%
51. CCOCCCNC(=O)c1ccc(CS(=O)(=O)c2cccc(C(F)(F)F)c2)o1  -1.72%
52. CC1CCN(C(NC(=O)c2ccco2)C(=O)c2ccccc2)CC1 (stereo not drawn)  -2.13%
53. COc1ccccc1N1CCN(C(=O)CCS(=O)(=O)c2ccc3c(c2)NC(=O)C(C)S3)CC1 (stereo not drawn)  -2.2%
54. CCOC(=O)c1ccccc1NS(=O)(=O)c1c(C)nc2sccn2c1=O  -2.29%
55. Cc1sc2nc(SCC(N)=O)n(C)c(=O)c2c1C  -2.36%
56. NS(=O)(=O)c1ccc(CCNC(=O)CN2C(=O)c3ccccc3S2(=O)=O)cc1  -2.59%
57. CC(=O)Nc1ccc(NS(=O)(=O)c2ccc3c(c2)NC(=O)CC(=O)N3)cc1  -2.61%
58. Cc1ccc(S(=O)(=O)Nc2nc(C)cc(N/N=C/c3ccc(O)cc3)n2)cc1  -2.8%
59. CCCCCN(C(=O)CCC(=O)OCCOc1ccc(OC)cc1)c1c(N)n(CCCC)c(=O)[nH]c1=O  -3.52%
60. O=S(=O)(c1cccc(-c2cn3ccccc3n2)c1)N1CCCC1  -3.54%
61. COC(=O)CNC(c1ccccc1Cl)c1cc(Br)ccc1NC(=O)CCN1CCOCC1 (stereo not drawn)  -3.8%
62. CS(=O)(=O)c1ccc2nnn(OCC(=O)Nc3cccc(C#N)c3)c2c1  -3.98%
63. Cc1nc(Cl)cc(N/N=C/c2ccccc2)n1  -4.1%
64. CC(C)CCNC(=O)CCNS(=O)(=O)c1ccc(Cl)cc1  -4.22%
65. Cc1ccccc1NC(=S)NNC(=O)c1cccc(Br)c1  -4.92%
66. Cc1ccc(C(=O)NC(=S)Nc2ccccc2C)cc1  -6.14%
67. COc1ccc(C2CC(c3ccc(C)cc3)Nc3ncnn32)cc1 (stereo not drawn)  -7.13%
68. CCCC(CCC(=O)OC)(C(=O)OCC)c1csc(N)n1 (stereo not drawn)  -8.11%
69. COc1ccccc1CNS(=O)(=O)c1cc2c3c(c1)CCC(=O)N3CCC2  -8.56%
70. COc1cccc2c(N/N=C/c3ccco3)cc(C)nc12  -8.63%
71. Oc1cccc(/C=N/Nc2ccc(Cl)nn2)c1O  -9.25%
72. COc1ccccc1CCC(=O)OCC(=O)N1CCN(S(=O)(=O)c2ccc(C)cc2C)CC1  -9.85%
73. CN(C)CCNc1ccc(-c2n[nH]c(=O)c3ccccc23)cc1[N+](=O)[O-]  -10.2%
74. CCOC(=O)c1c(-c2ccccc2)oc2ccc(OCC(N)=O)cc12  -10.7%

For CCS(=O)(=O)Nc1cccc(-c2cc(-c3ccccc3)c3cc(C)ccc3n2)c1, the inhibition was 97.3% (active).
With CC1CCN(c2ccc(-c3ccc(NC(=O)c4ccco4)cc3)nn2)CC1 the inhibition was 70% (active).
With CCOC(=O)c1cnc(-n2nc(C)cc2C)nc1NNc1cc(C)nc(-c2ccccc2)n1 the inhibition was 101% (active).
For O=C(NC(=S)Nc1cccc2c(O)cccc12)c1cccc(Br)c1, the inhibition was 63.3% (active).
With COc1ccccc1/C=N\Nc1cc(C)nc(-n2nc(C)cc2C)n1 the inhibition was 101% (active).
With Cc1cc(N/N=C\c2ccc(Br)cc2)nc(-n2nc(C)cc2C)n1 the inhibition was 102% (active).
With COc1cccc(/C=N/Nc2cc(C)nc(-c3ccccc3O)n2)c1O the inhibition was 64.5% (active).
For CCOc1cc(-c2cc(-c3ccc(NC(C)=O)cc3)nc(N)c2C#N)ccc1O, the inhibition was 83.8% (active).
For Cc1ccc(OCCCCc2c(C)n[nH]c2C)cc1, the inhibition was 87.2% (active).
In the case of CCOC(=O)c1c(-c2ccccc2)oc2cc(Br)c(O)c(C=O)c12, the inhibition was 56.9% (active).
In the case of CCCCCCc1cc2cc(-c3nnc(-c4ccccc4)o3)c(=O)oc2cc1O, the inhibition was 62% (active).
For C/C(=N\NC(=O)c1ccc(C)cc1)C1C(=O)c2ccccc2C1=O, the inhibition was 52.3% (active).
With CC(C)c1ccccc1OCC(O)CN(CC(O)COc1cccc2ccccc12)C(C)C (stereo not drawn) the inhibition was 97.9% (active).
In the case of CC(C)=CCCC1(C)C=Cc2c(ccc3c2[nH]c2cc(O)c(C)cc23)O1 (stereo not drawn), the inhibition was 112% (active).
For CCCCCCCCCCCCC(NC(C)=O)(C(=O)OCC)C(=O)OCC, the inhibition was 61.2% (active).
For C=CCn1c(SCC(=O)/C(C#N)=C(\C)N)nc2sc(C)c(C)c2c1=O, the inhibition was 58.1% (active).
For Cc1cc(N2C(=O)C(O)=C(C(=O)c3ccc(C)o3)C2c2ccc(OCc3ccccc3)cc2)no1 (stereo not drawn), the inhibition was 106% (active).
With FC(F)Oc1ccccc1C1CC(c2ccc(Br)s2)Nc2ncnn21 (stereo not drawn) the inhibition was 59.5% (active).
For Cc1ccsc1C(=O)OCC(=O)c1cc2ccccc2o1, the inhibition was 49.9% (active).
